Vc quorum ag: inducers of Vibrio cholerae quorum light production without autoinducers; V. cholerae BH1578 lux reporter, luminescence, 6 h; activation, % at 18.7 µM; hit rate 0.16% among 350,000; AID 588436; in the data active = activation mostly above about 9.7%, no sharp cut-off; inconclusive = no clear call, values can overlap the other calls; inactive = mostly below about 3.7%
Autofluor counter: flagged as autofluorescent in microsphere protease counterscreen | fluorescence intensity (no concentration beside the values) | hit rate 3.1% among 360,000 | compound autofluorescence counterscreen, microsphere flow cytometry; stronger effect = higher value; in the data active = fluorescence intensity above about 16000; inconclusive = no clear call, values can overlap the other calls
Anthrax LF prot: blocks Bacillus anthracis lethal factor protease | P15917 | multiplex microsphere protease cleavage assay, LF | inhibition, % at 10 µM | hit rate 0.12% among 360,000; note: plate controls were buffer without enzyme for full effect and enzyme alone for no effect
BoNT A protease: blocks Botulinum neurotoxin A light chain protease; multiplex microsphere protease substrate cleavage, flow cytometry; inhibition, % at 10 µM; hit rate 0.17% among 360,000; note: plate controls were buffer without enzyme for full effect and enzyme alone for no effect
BJeLR viability: kills HRASV12-expressing BJeLR cells. inhibition, % (test concentration not listed). hit rate 0.17% among 300,000. BJeLR (HRASV12) viability, CellTiter-Glo ATP luminescence, 48 h; in the data active = inhibition above about 50%; inconclusive = no clear call, values can overlap the other calls
BoNT-F LC inh: BoNT F light chain protease inhibition; Multiplex microsphere protease cleavage assay, flow cytometry; inhibition, % at 10 µM; AID 588497; hit rate 0.22% among 360,000; in the data active = inhibition above about 35%, passing the limit was not always enough; inconclusive = no clear call, values can overlap the other calls; note: plate controls were buffer without enzyme for full effect and enzyme alone for no effect
* hit, by the source's call; i = inactive; ? = inconclusive; . = no result shown. An excerpt weighted towards active compounds, which were near 3.7% of everything screened. Cut-off read from the data, not from the text of the source, unless noted: active = inhibition above about 30%; inconclusive = no clear call, values can overlap the other calls; inactive = below that.

SMILES	Vc quorum ag	Autofluor counter	Anthrax LF prot	BoNT A protease	BJeLR viability	BoNT-F LC inh
Cc1cccc(-n2c(C)cc(/C=N/NC(=O)c3ccc(CN4CCOCC4)cc3)c2C)c1	1	11405	-3	-1	5	-9
Cc1cc(Cl)c(S(=O)(=O)N2CCN(c3ccc(F)cc3)CC2)cc1OCC(=O)NC1CCCCC1	1	16526*	-4	-1	-9	-3
CCOC(=O)CSc1nc(N)c(C#N)c(CC(C)C)c1C#N	i	21729*	-2	?	-4	1
CCOc1ccccc1-n1c(SCC(=O)NC)nnc1-c1ccco1	-1	17639*	-6	-6	7	-10
NC(=O)C1(N2CCCCC2)CCN(CC(=O)Nc2cc(Cl)ccc2Cl)CC1	-1	24349*	-4	-3	1	-6
CCCCn1c(N)c(N(CCOC)C(=O)CCS(=O)(=O)c2ccc(C)cc2)c(=O)[nH]c1=O	i	3975	3	0	.	3
FC(F)Sc1ccc(Nc2ncnc3nc[nH]c23)cc1	-3	23588*	-4	?	1	-4
CC12C=CC3(CN(Cc4ccccc4)C(=O)C3C1C(=O)NCc1ccco1)O2 (stereo not given)	i	20657*	-13	4	-1	6
C[C@@H]1CN([C@@H](C)CO)C(=O)CCCn2cc(nn2)CO[C@H]1CN(C)S(=O)(=O)c1cn(C)cn1	-1	3826	1	0	.	5
CCn1c(SC(=O)NC2CCCCC2)nnc1-c1cccs1	-6	16821*	-3	-1	-10	-1
O=C(COC(=O)c1cnccn1)NCCc1ccccc1	.	?	-14	0	-8	1
COc1cccc(C(O)c2ncc(-c3ccccc3Cl)[nH]2)c1 (stereo not given)	i	3427	-1	0	.	-1
Fc1ccccc1CCNc1c2c(nc3ncnn13)CCCC2	9	4110	-6	0	5	-7
COc1ccc(S(=O)(=O)N(C)c2ccc(C(=O)NCCC(C)C)cc2)cc1	-3	19593*	0	?	-7	4
O=C1CC(N2CCN(c3cccc(C(F)(F)F)c3)CC2)C(=O)N1c1ccccc1 (stereo not given)	4	20561*	-2	?	5	4
COc1cccc(-c2cccc(-c3nc(C(=O)NCc4ccc(Oc5ccccc5)cc4)cc4c3[C@H](CCO)N(S(=O)C(C)(C)C)C4)c2)c1 (stereo not given in full)	.	4616	-3	-1	.	-14
CC(C)C(CCNC(=O)CC(Cc1ccccc1)c1ccco1)c1ccco1 (stereo not given)	i	17138*	-2	-1	-3	-3
C/C(N)=C(/C#N)C(=O)CSc1nc2cc(Cl)ccc2s1	i	24839*	1	?	-3	-5
Cc1ccccc1NC(=S)NCc1ccc2c(c1)cc(C)n2C	0	4862	0	12	-1	-20
Cc1ccc2[nH]c(=O)c(C(c3nnnn3C(C)(C)C)N(Cc3ccco3)CC3CCCO3)cc2c1 (stereo not given)	-4	5660	2	1	3	10
O=C(NCc1cccnc1)c1cc2ccccc2oc1=O	0	22899*	-1	1	6	1
Cc1c(/C=N/NC(=O)c2cccnc2)c2ccccc2n1Cc1ccccc1	-1	24760*	-5	-8	3	30
O=C(NC1CC1)c1ccc2nc([C@@H]3O[C@H](CO)[C@H](O)[C@H](O)[C@H]3O)[nH]c2c1	i	2958	-1	0	.	-2
CCc1nc2ccc(C(=O)N3CCN(c4ccccc4)CC3)cn2c1N(C)CCC(C)C	-3	4015	-3	0	.	2
Cc1cccc(OCC(=O)NCCN2CCOCC2)c1	1	20366*	-2	-2	7	-5
SMILES	Vc quorum ag	Autofluor counter	Anthrax LF prot	BoNT A protease	BJeLR viability	BoNT-F LC inh
Cn1c2c(c(=O)n(C)c1=O)CN(CCCN1CCOCC1)CN2	i	16352*	-1	1	-8	0
CC(=O)N(C)C1=C(N2CCOCC2)C(=O)c2ccccc2C1=O	3	24878*	-3	-4	20	-4
CCOc1ccc(OCC)c(S(=O)(=O)n2ccnc2C)c1	0	2706	5	4	-13	33
CCc1nnc2n1N=C(c1ccc([N+](=O)[O-])cc1)CS2	-1	4095	7	1	-5	?
OC[C@@H]1CN(Cc2ccc(Cl)cc2)C[C@H](n2cnc3c(NC4CCC4)ncnc32)O1	i	3554	4	0	.	10
CCNc1nc(Oc2ccc(C(=O)OCC)cc2)nc(SC)n1	1	5151	1	0	-6	2
C=C(C)CSc1nnc([C@@H](N)Cc2c[nH]c3ccccc23)o1	i	19997*	-2	?	-9	-6
Cc1ccc(-c2ccc(CN3C(C(C)C)C(=O)N(Cc4cn(CCC5OCCO5)nn4)CCS3(=O)=O)cc2)c(C)c1 (stereo not given)	.	5981	1	0	.	8
O=C(Nc1cnccn1)c1ccc(Cl)cc1	-10	3838	7	-2	-2	-7
CCOC(=O)c1cnn(-c2cc(C)nc3c(-c4ccccc4)cnn23)c1N	i	3620	-3	0	-2	10
COc1cccc(OC)c1OCC(O)CN1CCN(c2ccccc2)CC1 (stereo not given)	i	4394	-1	0	-9	-12
CCCC1=C(C(=O)OCC)C(c2ccc(F)cc2)n2ncnc2N1 (stereo not given)	-1	3021	-2	0	7	-13
CC(=O)NC(C)(c1ccccc1)c1nc(-c2cnc3ccccc3c2)cs1 (stereo not given)	0	3790	2	0	.	2
Cn1c(=O)c2c(nc(N3CCCCC3)n2CCSc2nc3ccccc3s2)n(C)c1=O	i	16274*	0	0	-3	-4
Cc1ccc(NC(=O)N2CCN(c3ccccn3)CC2)cc1	0	22825*	-1	1	-1	2
CC(=O)Nc1ccc(S(=O)(=O)N2CCN(C(=O)N3CCOCC3)CC2)cc1	2	5469	0	0	-4	-7
CCN1C(=O)/C(=C/C=C2/Sc3ccc4ccccc4c3N2CCO)SC1=S	0	6919	52*	63*	11	36*
CCOC(=O)[C@]12CCC=C1N(Cc1ccco1)C(=O)[C@H](CC(=O)N1CCN(C(=O)c3ccco3)CC1)C2	.	5948	-5	0	.	1
O=C(Nc1ccc2c(c1)CN(C(=O)Nc1ccc(F)cc1)CC2)c1ccccn1	i	3593	-6	0	.	9
CCCCCC(=O)Nc1cc(N(C)C)nc2ccccc12	0	17328*	-14	6	9	9
Cc1nn(-c2ccccc2)c(C)c1C1C(C#N)=C(N)Oc2n[nH]c(C)c21 (stereo not given)	-1	3695	5	4	7	36*
COc1ccc(C)cc1S(=O)(=O)N1CCCCCC1	-2	4267	-2	0	-17	-2
O=C(NCC(c1ccco1)N1CCN(c2ccccc2)CC1)C1CCCCC1 (stereo not given)	0	3968	2	-1	.	-6
CN(C)CCCNCCCNC(=O)c1ccncc1	i	21704*	-8	1	-1	0
